For this assay, the system named is Plasmodium falciparum NF54 stage V gametocytes. The assay is described as follows: viability index relative to DMSO control (fraction); higher = less gametocyte killing. Particulars: 2.5 µM, library set: Broad Institute DOS, incubation time: 72 h. The method, then:
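Broad DOS informer set and blood-stage-active DOS compounds screened in duplicate at 2.5 µM against P. falciparum NF54 stage V gametocytes with the serum-free one-step SaLSSA (1536-well): 72 h at 37 °C under low oxygen, then saponin lysis and MitoTracker Red CMXRos staining, with high-content imaging. Viability index = viable-object count divided by the plate mean of DMSO wells (0 = killed, about 1 = inactive).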

SMILES strings stand for the structures. ± gives the uncertainty stated by the source. The full ranking holds about 9,900 compounds; the median of “viability index relative to DMSO control” is about 1, and the lowest 2% start at about 0.85. The entries come from a sample that favours the lowest values as a whole.

For the molecule `COc1ccc(cc1)S(=O)(=O)N1C[C@@]2(C1)CN([C@@H](CO)c1c2c2ccc(OC)cc2n1C)C(=O)CN(C)C`, the viability index was found to be 0.95 ± 0.059. Next, `CC(C)C#Cc1ccc([C@@H]2[C@H]3CN(C(=O)Cc4ccccc4)CC(=O)N3[C@H]2CO)cc1`: 0.864 ± 0.047; `Cc1noc(C)c1S(=O)(=O)N(C)C[C@@H]1OCCCC[C@@H](C)Oc2ccc(N(C)C)cc2C(=O)N([C@@H](C)CO)C[C@@H]1C`: 1.08 ± 0.068; `CN1C(=O)c2cc(NC(=O)Nc3ccc(Cl)cc3)ccc2OC[C@@H]2O[C@@H](CC(=O)NCCN3CCCCC3)CC[C@H]21`: 0.838 ± 0.04. Next, `C[C@H]1CN([C@@H](C)CO)C(=O)c2c(c3ccccc3n2C)-c2ccccc2CO[C@@H]1CN(C)C(=O)Nc1ccccc1C(F)(F)F`: 1.009 ± 0.0034; `COc1ccc2c3c([C@@H](CO)N(C)C[C@]33CCN(CC3)C(=O)c3ccc4OCOc4c3)n(C)c2c1`: 0.9516 ± 0.0011. In turn, `Cc1ccccc1-c1ccc([C@H]2[C@@H](CO)N3CCCCN(S(=O)(=O)Cc4ccccc4)C[C@@H]23)cc1` yielded a viability index of 0.991 ± 0.063. As for `COc1ccc2c3c([C@@H](CO)N(C[C@]33CN(Cc4ccccc4F)C3)C(=O)Nc3ccc(F)cc3)n(C)c2c1`, the figure is 0.791 ± 0.066; as for `COc1ccc2c3c([nH]c2c1)[C@H](CO)N(C[C@]31CCN(CC1)C(=O)Cc1cccnc1)S(=O)(=O)c1ccc(C)cc1`, 0.75 ± 0.079.

In the case of `CCCN(C)C[C@@H]1Oc2cc(/C=C/c3ccccc3)ccc2S(=O)(=O)N([C@@H](C)CO)C[C@H]1C`, the viability index came out at 1.102 ± 0.0059. Regarding `COc1cccc(S(=O)(=O)N2CCCCN3[C@H](CO)[C@H](c4ccc(C#CCC(C)C)cc4)[C@H]3C2)c1`, the viability index amounted to 0.6428 ± 0.0032. Next, `COc1ccc2c3c([C@@H](CO)N(Cc4nccs4)C[C@]33CCN(CC3)C(=O)CN(C)C)n(C)c2c1`: 0.905 ± 0.039. The molecule `C[C@@H]1CN([C@H](C)CO)C(=O)c2cccc(NC(=O)c3ccc(-c4nccs4)cc3)c2O[C@H]1CN(C)C(=O)Nc1ccc(C(F)(F)F)cc1` displayed a viability index of 0.97 ± 0.025. As for `CCCC(=O)N1CC[C@@]2(CC1)CN(Cc1ccc(Cl)cc1)[C@@H](CO)c1[nH]c3cc(OC)ccc3c21`, the figure is 0.795 ± 0.039; as for `O=C1CNC[C@@H]2[C@H](c3ccc(C#CC4CCCCC4)cc3)[C@@H](CO)N12`, 1.06 ± 0.067. Molecule `CO[C@H]1CN(C)C(=O)c2ccc(NS(C)(=O)=O)cc2OC[C@H](C)N(CC2CC2)C[C@@H]1C` yielded a viability index of 1.03 ± 0.087. As for `CN(C)C(=O)[C@@H]1[C@@H](CO)[C@@H]2Cn3c(ccc(C4=CCCC4)c3=O)[C@H]1N2S(=O)(=O)c1cn(C)cn1`, the viability index was determined as 0.984 ± 0.045. Next, `C[C@@H]1CN([C@@H](C)CO)C(=O)c2c(c3ccccc3n2C)-c2ccccc2CO[C@@H]1CN(C)Cc1cccc(C(F)(F)F)c1`: 0.839 ± 0.039; `COc1ccc2c3c([C@@H](CO)N(CC4CCOCC4)C[C@]33CN(Cc4nccs4)C3)n(C)c2c1`: 1.1 ± 0.08. Next, `C[C@H](CO)N1C[C@H](C)[C@@H](CN(C)C)OCc2ccccc2-c2c(n(C)c3ccccc23)C1=O`: 1.04 ± 0.08. `Cc1ccc(S(=O)(=O)N(C)C[C@@H]2Oc3cc(C#CC4CCCC4)ccc3S(=O)(=O)N([C@@H](C)CO)C[C@@H]2C)cc1` yielded a viability index of 0.837 ± 0.055. As for `COc1ccccc1S(=O)(=O)N1[C@@H]2CNC[C@H]1[C@@H]2c1ccc(-c2ccncc2)cc1`, the figure is 1.06 ± 0.032; as for `CC(C)C#Cc1ccc([C@H]2[C@@H](CO)N3C(=O)CN(C(=O)Cc4ccccc4)C[C@@H]23)cc1`, 1.07 ± 0.021; as for `CN(C)C(=O)c1cccc(-c2cccc(-c3nc(C(=O)N4CCCCC4)cc4c3[C@H](CCO)N([S@@](=O)C(C)(C)C)C4)c2)c1`, 1.04 ± 0.0013. In the case of `N#C[C@H]1[C@@H](c2ccccc2-c2cccc(F)c2)[C@H](CO)N1S(=O)(=O)c1cccc(F)c1`, the viability index is 1.17 ± 0.1.

On to `C[C@@H]1CCCn2cc(nn2)COCCNC1=O`, for which the viability index turned out to be 0.994 ± 0.094. As for `CC(C)CC#Cc1ccc([C@H]2[C@@H](CO)N3CCCCN(C(=O)Nc4ccccc4)C[C@@H]23)cc1`, the figure is 1.02 ± 0.057; as for `COc1ccc(S(=O)(=O)Nc2ccc3c(c2)CC(=O)N([C@@H](C)CO)C[C@H](C)[C@@H](CN(C)Cc2ccc(C(=O)Nc4ccccc4N)cc2)O3)cc1`, 0.872 ± 0.11. As for `COc1cccc(S(=O)(=O)N[C@@H]2CC[C@H](CC(=O)NC3Cc4ccccc4C3)O[C@H]2CO)c1`, the figure is 0.907 ± 0.18; as for `CC(C)(C)[S@@](=O)N1Cc2cc(C(=O)NCc3ccccc3F)nc(-c3cccc(-c4cncnc4)c3)c2[C@H]1CCO`, 0.801 ± 0.1. Take `COc1ccc2c3c([C@H](CO)NC[C@]33CN(Cc4ccc(cc4)-c4ccccn4)C3)n(C)c2c1`: the viability index is 0.934 ± 0.11. Next, `O=S(=O)(c1ccc(F)cc1)N1C[C@@H]2N[C@H](C1)[C@@H]2c1ccc(/C=C/c2ccccc2)cc1`: 0.78 ± 0.029; `O=C(c1ccc(F)cc1)N1C[C@@H]2N[C@H](C1)[C@H]2c1ccc(-c2cccnc2)cc1`: 1.08 ± 0.12; `CC(C)NC(=O)Nc1cccc2c1O[C@H](CN(C)C(=O)Nc1ccccc1)[C@@H](C)CN([C@@H](C)CO)C2=O`: 1.09 ± 0.07. Next, `COCC(=O)N1[C@@H]2CN(C)c3ccccc3[C@@H]2[C@@H]1CO`: 1.05 ± 0.034. As for `C[C@H]1CN([C@@H](C)CO)C(=O)c2cc(C#Cc3ccccc3)cnc2O[C@@H]1CN(C)C(=O)c1ccccc1`, the viability index was found to be 0.919 ± 0.071.

The values above are taken from the supplement of paper PMC4723716.
